The values that follow come from PubChem BioAssay AID485290 (National Center for Advancing Translational Sciences (NCATS), 2010).

SMILES strings stand for the structures. Where “and” joins values, the source holds several entries; their conditions need not be identical. Equal values may be shown once. Hit rate of the full screen: of about 350,000 compounds, about 990 (0.28%) were called active. A call without a number means that no potency is given here. Another 2% or so got no clear call; they are omitted. Calls follow the shape of the dose curve; as a rule, active = well fitted inhibition curve with a large enough effect; inconclusive = small, poorly fitted or top-dose-only effect; inactive = no such curve, though single readings can be large or run the other way. This excerpt belongs to a sample that is enriched for actives. Some compounds were tested as several samples or in several runs, with calls that do not always agree.
Potency is read from the fitted curve at half-maximal effect.

Sequence of Tyrosyl-DNA phosphodiesterase 1 (Homo sapiens) (Q9NUW8 whole entry, looked up): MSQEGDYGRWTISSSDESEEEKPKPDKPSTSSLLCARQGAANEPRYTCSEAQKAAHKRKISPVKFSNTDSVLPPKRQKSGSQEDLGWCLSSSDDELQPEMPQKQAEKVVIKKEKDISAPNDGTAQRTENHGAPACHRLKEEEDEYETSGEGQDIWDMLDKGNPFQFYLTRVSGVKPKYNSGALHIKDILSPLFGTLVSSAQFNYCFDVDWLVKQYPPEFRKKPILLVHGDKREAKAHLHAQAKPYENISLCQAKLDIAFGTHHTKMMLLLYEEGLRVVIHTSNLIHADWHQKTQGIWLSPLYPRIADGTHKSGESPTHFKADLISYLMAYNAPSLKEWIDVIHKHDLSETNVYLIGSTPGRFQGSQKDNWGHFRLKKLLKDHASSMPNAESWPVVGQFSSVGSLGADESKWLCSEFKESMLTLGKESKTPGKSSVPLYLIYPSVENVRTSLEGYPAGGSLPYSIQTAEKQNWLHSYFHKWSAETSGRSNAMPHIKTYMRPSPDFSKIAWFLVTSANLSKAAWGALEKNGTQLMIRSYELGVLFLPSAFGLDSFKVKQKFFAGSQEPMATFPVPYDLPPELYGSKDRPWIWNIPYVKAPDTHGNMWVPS

The assay has as its target Tyrosyl-DNA phosphodiesterase 1 (Homo sapiens) (UniProt Q9NUW8). The assay is described as follows: qHTS Assay for Inhibitors of Tyrosyl-DNA Phosphodiesterase (TDP1). Also: nearly all actives have a fitted effect of over 40% in size. Conditions: recombinant TDP1, AlphaScreen DNA substrate cleavage; series mostly up to 130 µM. Summed up:
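Recombinant E. coli-expressed Tdp1 (1 nM) preincubated with compound 15 min at RT, then 5'-biotin/3'-phosphotyrosine-FITC DNA substrate (15 nM) added for 5 min. AlphaScreen beads (10 ug/ml) added, 10 min RT; tyrosine-FITC cleavage read as signal loss.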
Consider `O=C(Nc1ccc2nc(SCCOc3ccccc3Cl)sc2c1)c1ccco1`, for which the Potency entry is “inactive”.
As for `Cc1ccc2nc(-c3ccncc3)cc(C(=O)Nc3ccncc3)c2c1`, the entry is “inactive”; as for `Brc1nc2ncnc(NCc3ccco3)c2[nH]1`, “inactive”; as for `C=CCNC(=O)c1ccc2nc(-c3ccco3)c(-c3ccco3)nc2c1`, “inactive”.
With `COc1ccc(C2Nc3ccc(NC(=O)COC(C)=O)cc3C(=O)N2Cc2ccccc2)cc1COc1ccc(NC(C)=O)cc1` (configuration not stated), the Potency entry was “inactive”.
In the case of `CCCNC(=O)CN(Cc1ccccc1F)S(=O)(=O)c1ccc(C)cc1`, the Potency result is “inactive”.
For the compound `CN(C)Cc1cn(-c2ccccc2)nc1-c1ccccc1`, the Potency result was “inactive”.
Under `COC(=O)c1ccc(NC(=O)CSc2n[nH]c(-c3ccccc3)n2)cc1` stands “inactive”.
As for `CCOC(=O)c1ccccc1NC(=O)CSc1nc2ccccc2c(=O)[nH]1`, the entry is “inactive”; as for `Cc1ccc2nc(-c3ccncc3)cc(C(=O)Nc3ccc4c(c3)OCCO4)c2c1`, “inactive”.
With `OC[C@@H]1O[C@H](n2cnc3c(SCc4ccccc4)ncnc32)[C@H](O)[C@H]1O`, the Potency result was “inactive”.
With `COc1ccc(-c2cn3nc(N4CCCC(C(=O)NCCCOC(C)C)C4)sc3n2)cc1` (configuration not stated), the Potency entry was “inactive”.
As for `O=S(=O)(c1ccc2c(c1)OCCCO2)N1CCN(S(=O)(=O)c2c(F)cccc2F)CC1`, the Potency entry is “inactive”.
`COc1ccc(-c2c3c(=O)n(C)c(=O)n(C)c3c3c(C)nc4ccccc4n23)cc1`: the Potency result was “inactive”.
As for `O=C(CSc1nc2ccccc2c(=O)[nH]1)Nc1nc(-c2ccc(Br)cc2)cs1`, the figure is 12.6 µM (active); as for `O=C(O)CCC(=O)N(Cc1ccccc1)Cc1ccccc1`, “inactive”; as for `COC(=O)c1ccc(NC(=O)c2cnn(-c3ccc(Cl)cc3)c2C2CCN(C(=O)OC(C)(C)C)CC2)cc1`, “inactive”.
As for `Cc1ccc(-c2nc3ccccn3c2Nc2ccc(F)cc2)o1`, the Potency result is “inactive”.
For the compound `COc1cccc(OC2=NS(=O)(=O)c3ccccc32)c1`, the Potency entry is “inactive”.
As for `O=c1nc(N/N=C/c2ccco2)cn[nH]1`, the Potency is 31.6 µM (active).
As for `CC1(C)C(=O)Nc2ccccc2N1C(=O)COC(=O)Cn1cnc2ccccc2c1=O`, the Potency result was “inactive”.
Under `NC(=O)C1CCN(C(=O)c2cccc(NC(=O)c3nsc4ccccc34)c2)CC1` stands “inactive”; under `CN1C(=O)/C(=C/c2ccco2)SC1=Nc1cccc(C(=O)O)c1`, 25.1 µM (active).
In the case of `O=C1CCc2cc(S(=O)(=O)Nc3cccc(Oc4ccccc4)c3)ccc2N1`, the Potency entry is “inactive”.
As for `COc1ccc(S(=O)(=O)NCC(c2ccc(N(C)C)cc2)N2CCc3ccccc32)cc1OC` (configuration not stated), the entry is “inactive”; as for `C=C1c2cccc(OC)c2O[C@H](C(=O)OCC)[C@@H]1CCCCCC`, 35.5 µM (active).
As for `Cn1cccc1/C=C1\SC(=O)N(CC(=O)Nc2ccc(F)cc2)C1=O`, the entry is “inactive”.
Under `Cc1ccc(C(=O)NC2CCN(C#N)CC2)cc1` stands “inactive”.
In the case of `COc1ccc(C2Nc3ccccc3C(=O)N2Cc2ccccc2)cc1COc1ccc(C(N)=O)cc1` (configuration not stated), the Potency entry is “inactive”.
As for `COc1ccc(NC(=O)CCN2C(=O)/C(=C/c3ccc4c(c3)OCO4)SC2=S)cc1`, the entry is “inactive”.
`COc1cc(C(=O)NCCc2csc3nc(-c4ccccc4C)nn23)cc(OC)c1OC`: the Potency result is “inactive”.
On to `N#CN1CCC(NC(=O)c2ccc(F)cc2)CC1`, for which the Potency result is “inactive”.
For the compound `Cc1ccnc2nc(C(=O)OCC(=O)N(CC(C)C)CC(C)C)nn12`, the Potency entry was “inactive”.
As for `Cc1cc(=O)oc2cc(NC(=O)C(C)Oc3ccccc3)ccc12` (configuration not stated), the figure is 56.2 µM (active); as for `CCOC(=O)c1ccc(NC(=O)CC2C(=O)N(c3ccccc3)C(=O)N2Cc2cccs2)cc1` (configuration not stated), “inactive”; as for `CC(=O)NCc1ccc(-c2csc(NC(=O)CCCc3nc4ccccc4c(=O)[nH]3)n2)cc1`, “inactive”.
As for `COc1ccc(C2Nc3ccccc3C(=O)N2Cc2ccc(CNC(=O)CO)cc2)cc1COc1ccc(NC(C)=O)cc1` (configuration not stated), the entry is “inactive”.
In the case of `COC(=O)Cc1ccc(N(Cc2ccccc2F)S(=O)(=O)c2ccc(Br)cc2)cc1`, the Potency result was “inactive”.
In the case of `Cc1nn(-c2ccc(N3CCCCC3)nn2)c(C)c1CCC(=O)NCc1ccc(F)cc1`, the Potency result is “inactive”.
As to `COC(=O)c1ccccc1NC(=O)c1ccc2c(=O)n3c(nc2c1)CCCCC3`, the Potency result was “inactive”.
In the case of `O=C(COc1ccccc1Cl)Nc1ccc2nc(SCC(=O)N3CCCC3)sc2c1`, the Potency result is “inactive”.
Under `CC(C)c1ccc(NC(=O)C2CCN(c3nc(-c4ccc(C(C)C)cc4)no3)CC2)cc1` stands “inactive”; under `Cc1ccc(CCC(=O)Nc2ncc(Cc3cc(Cl)ccc3Cl)s2)o1`, “inactive”.
As for `O=C(CSc1nc2ccc(Nc3nc(N4CCOCC4)nc(N4CCOCC4)n3)cc2s1)NCc1ccco1`, the entry is “inactive”; as for `COc1cccc(-n2c(N)cc(=O)nc2SCC(=O)Nc2cc(C)on2)c1`, “inactive”; as for `Cc1ccc(Cc2cnc(N)s2)o1`, 20 µM (active).
As for `Fc1ccccc1Oc1ncnc2c1oc1ccccc12`, the entry is “inactive”; as for `COc1cccc(C2c3c(ncn(-c4cccc(Br)c4)c3=N)Oc3ccc4ccccc4c32)c1` (configuration not stated), “inactive”.
Consider `CN(CCOc1ccccc1)C(=O)c1cc(-c2ccco2)nc2ccccc12`, for which the Potency result was “inactive”.
Regarding `Cc1ccc(Nc2nc(N3CCOCC3)nc(N3CCOCC3)n2)cc1Cl`, the Potency is 22.4 µM (active).
As for `CN(C)c1ccc(C(CNS(=O)(=O)c2cc(F)ccc2F)N2CCOCC2)cc1` (configuration not stated), the entry is “inactive”; as for `O=C(CCCCCNC(=O)c1ccccc1)N/N=C/c1ccccc1`, “inactive”.
For `Cc1cccc(N2CCN(S(=O)(=O)c3ccc(-c4cc(C)no4)s3)CC2C)c1` (configuration not stated), the Potency entry was “inactive”.
Turning to `CC(C)c1ccc(C2CC(=O)N3CN(C4CCCCC4)CSC3=C2C#N)cc1` (configuration not stated), the Potency result is “inactive”.
As for `O=C(CCc1ccccc1)NCCc1cccs1`, the entry is “inactive”.
As for `CCOC(=O)c1ccc(NC(=O)c2c(NCc3cccs3)sc3c2CCCC3)cc1`, the entry is “inactive”; as for `COc1ccc(N2C(=O)CSC23C(=O)N(Cc2cccc(F)c2)c2ccccc23)cc1Cl` (configuration not stated), “inactive”; as for `CO/N=C(\C(=O)N[C@@H]1C(=O)N2C(C(=O)O)=C(COC(C)=O)CS[C@H]12)c1csc(N)n1` (stereo in doubt), “inactive and 10 µM (active) and 20 µM (active)”.
As for `COc1cccc(Cn2c(SCc3ccc(C(=O)N4CCC(C)CC4)cc3)nc3ccncc32)c1`, the Potency result was “inactive”.
For the compound `CSc1nnc(SCc2nc3sc(C(=O)O)c(C)c3c(=O)[nH]2)s1`, the Potency was 22.4 µM (active).
With `O=C(COC(=O)c1cccs1)NCc1cccs1`, the Potency entry is “inactive”.
As for `Cc1cc(NC(=O)CSc2nc(=O)cc(N)n2-c2ccc(F)cc2)no1`, the figure is 100 µM (active).
